From PubChem BioAssay AID493034 (The Scripps Research Institute Molecular Screening Center, 2011)
Screen size: about 2,400 compounds; about 2,200 (92%) were called active. So high a share suggests a set chosen from earlier hits. This is one part of the list. Values without a mark were called inactive.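 The calls were made as follows: active = mean inhibition over triplicate runs exceeds the cutoff derived for the earlier primary screen (cut at about 25% in these data); inactive = the rest.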

biological target: Platelet-activating factor acetylhydrolase IB subunit alpha2 (Homo sapiens) (UniProt P68402); assay: inhibition of human PAFAH1B2 catalytic subunit – biochemical, fluorescence polarization, FP-rhodamine probe, triplicate, confirmation (AID 493034); settings: recombinant PAFAH1B2, FP-rhodamine probe fluorescence polarization; at 3.39 µM; stronger effect = higher value;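 also: 0% = enzyme with DMSO and 100% = wells lacking PAFAH1B2 protein; inhibitors lower polarization by leaving the probe unbound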
Sequence (P68402 whole entry, looked up): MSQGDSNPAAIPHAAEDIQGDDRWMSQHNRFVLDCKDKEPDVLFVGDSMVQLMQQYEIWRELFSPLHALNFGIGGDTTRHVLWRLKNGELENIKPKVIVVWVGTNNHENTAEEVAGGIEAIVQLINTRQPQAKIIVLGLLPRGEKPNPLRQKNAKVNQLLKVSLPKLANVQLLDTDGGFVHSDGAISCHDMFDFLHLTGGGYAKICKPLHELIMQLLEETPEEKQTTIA

Compound	inhibition
O=[N+]([O-])c1cc(-c2csc(NCCc3nc4cc(C(F)(F)F)ccc4n3CCCO)n2)ccc1Cl	14.9%
CC(Oc1ccc2c(-c3ccccc3)cc(=O)oc2c1)C(=O)NC(Cc1c[nH]c2ccc(O)cc12)C(=O)O (stereo unspecified)	55.9% (active)
O=c1[nH]c(CSc2nc3ccccc3s2)nc2ccccc12	16.8%
O=C1N[C@@H](Cc2ccccc2)COC(=O)[C@@H](Cc2ccc(F)cc2)C/C=C\C[C@@H]1CC(=O)N(CCO)Cc1ccccc1	37.2% (active)
CC(C(=O)Nc1ccccc1-c1ccccc1)N1CCN(S(=O)(=O)c2ccccc2)CC1 (stereo unspecified)	22%
O=C(CCNS(=O)(=O)c1ccccc1)NCCCSc1ccccc1	22.4%
COC(=O)c1cc(NS(=O)(=O)c2ccc(N3CCCCCC3)c([N+](=O)[O-])c2)cc(C(=O)OC)c1	23.8%
O=C(CSc1ccccc1)NC(=O)NCc1ccccc1	21.7%
O=C(O)c1[nH]c2ccccc2c1C(c1cc(Cl)cc([N+](=O)[O-])c1O)c1c(C(=O)O)[nH]c2ccccc12	43.8% (active)
O=C(O)COc1ccc(Br)cc1C(c1c(C(=O)O)[nH]c2ccccc12)c1c(C(=O)O)[nH]c2ccccc12	46.4% (active)
Cc1ccc(C(c2nnnn2Cc2ccccc2)N2CCN(Cc3ccccc3)CC2)cc1 (stereo unspecified)	16.6%
CNC(=S)N(Cc1ccc(OC)cc1)C1CC(=O)N(c2ccc(Cl)cc2)C1=O (stereo unspecified)	23.9%
CC(C)(C)C1CCC2(CC1)C(C#N)=C(SCC(=O)Nc1ccccc1)NC(=O)C2C#N (stereo unspecified)	55% (active)
C[C@H](CO)N1C[C@H](C)[C@@H](CN(C)C(=O)Nc2ccc(C(F)(F)F)cc2)Oc2c(NC(=O)Nc3ccccc3)cccc2C1=O	42.3% (active)
O=C(O)C1=CC[C@@H](c2ccc(Cl)cc2)N(S(=O)(=O)c2ccc(Cl)cc2)[C@H]1c1ccc(Br)cc1	86.3% (active)
O=C(Cc1ccc(Br)cc1)Nc1ncc([N+](=O)[O-])s1	28.4% (active)
Nc1nc(C2CCCCC2)cs1	55.7% (active)
O=[N+]([O-])c1ccc(S(=O)(=O)NNC(=S)NCCc2ccccc2)cc1	38.5% (active)
Nc1nc(-c2ccc(F)cc2)cs1	55.6% (active)
C[C@@H]1CN([C@H](C)CO)C(=O)c2cccc(NC(=O)Nc3ccc(F)cc3)c2O[C@H]1CN(C)C(=O)Nc1ccc(C(F)(F)F)cc1	39.6% (active)
CC(OC(=O)C1=COCCO1)C(=O)Nc1ncc(Cl)cc1Cl (stereo unspecified)	3.49%
O=C(C[C@@H]1C/C=C\C[C@@H](Cc2ccc(F)cc2)C(=O)OC[C@H]2CCCN2C1=O)N[C@H](CO)Cc1ccccc1	32.1% (active)

Compound	inhibition
O=C(O)CCn1cc(/C=C\C(=O)c2ccc(Cl)cc2)c(-c2cccc(Br)c2)n1	41.1% (active)
CCN(Cc1ccccc1)C(=O)COC(=O)c1cc(S(=O)(=O)Nc2ccccc2OC)ccc1O	23.2%
N=c1c[n+](-c2ccc(Cl)cc2)[n-]o1	18.1%
C/C(CC(C)(C)C1CCCCC1)=N\NC(N)=S	30.1% (active)
CCN(CC)S(=O)(=O)c1ccc(C(=O)NNC(=O)C2CCN(S(=O)(=O)c3ccc(Cl)cc3)CC2)cc1	37.9% (active)
CCOCCCNC(=O)Cc1c(C(=O)O)[nH]c2ccc(Cl)cc12	26.3% (active)
Cc1ccc(S(=O)(=O)N2[C@@H](c3ccccc3)C(C(=O)O)=CC[C@H]2c2cccc(C)c2)cc1	21.1%
Cc1ccc(SCC(=O)NC(C)c2ccccc2)cc1 (stereo unspecified)	21%
Cc1ccc(CN=C2NC(=O)C(CC(=O)NCCc3ccccc3)S2)cc1 (stereo unspecified)	51.6% (active)
Cc1ccc(S(=O)(=O)N2[C@@H](c3ccc(Cl)cc3)C(C(=O)O)=CC[C@H]2c2ccc(Cl)c(Cl)c2)cc1	85.8% (active)
O=C(CN1CCN(S(=O)(=O)c2ccc(Br)s2)CC1)NC1CCCCC1	22.8%
CCN(C(=O)COC(=O)c1cc(NS(=O)(=O)c2ccc(Cl)c([N+](=O)[O-])c2)ccc1O)C1CCCCC1	36.1% (active)
S=c1[nH]nc(Cc2ccc(Br)cc2)n1/N=C/c1ccc(Cl)cc1	20%
Cc1ccccc1C(=O)N1CCN(c2ccc(NC(=O)CSc3ccc(Cl)cc3)cc2)CC1	23.5%
Cc1ccc2[nH]c(C(=O)O)c(NC(=O)[C@@H]3C[C@@H]3c3ccccc3)c2c1	17.5%
C=C1C(=O)[C@@]23[C@H](O)C[C@@H]4C(C)(C)CC[C@H](O)[C@@]4(C)[C@@H]2CC[C@@H]1[C@H]3O	84.8% (active)
CSCCC(NS(=O)(=O)c1ccc(Cl)cc1)C(=O)OCc1cccc(Cl)c1 (stereo unspecified)	23.1%
Cc1ccc(S(=O)(=O)N2[C@@H](c3ccc(Cl)cc3)C(C(=O)O)=C[C@H]2C(C)(C)C)cc1	21%
CN1CCN(S(=O)(=O)c2ccc(Sc3nnc(-c4cccs4)n3-c3ccccc3)nc2)CC1	21.5%
O=C(O)c1ccc(NS(=O)(=O)c2ccc(Cl)c(Cl)c2)cc1O	20.1%
CCc1ccc2nc3sc(C(=O)Nc4nnc(CC)s4)c(N)c3cc2c1	19.1%
COc1cc(/C=N/N(C)S(=O)(=O)c2ccc(C)cc2)cc([N+](=O)[O-])c1O	30.5% (active)

Compound	inhibition
Cc1cc(-c2ccccc2)c2ccc(NC(=O)C(C)(C)C)nc2n1	23.8%
CCOc1cc(/C=C(/C#N)c2ccc(F)cc2)ccc1OCc1ccc(C(=O)O)o1	4.35%
CCc1ccc([C@@H]2CC=C(C(=O)O)[C@H](c3ccc(C(C)(C)C)cc3)N2S(=O)(=O)c2ccc(C)cc2)cc1	97.5% (active)
CC(=O)c1sc(NC(=O)C2(F)C(F)(F)C(F)(F)C(F)(F)C(F)(F)C2(F)F)nc1C	28.6% (active)
O=c1c2c(nc3cc(-c4ccc(Cl)cc4)[nH]n13)CCS2	11.7%
O=C(CNC(=O)c1cccc(Br)c1)N/N=C/c1cc(Br)cc(Br)c1O	33.1% (active)
NC(=NCCc1ccc(Cl)cc1)NS(=O)(=O)c1ccc(F)cc1	50.7% (active)
CCOC(=O)c1ccccc1NC(=O)CSc1nnc(C)c(=O)[nH]1	22.2%
Cc1ccc(C)c(NC(=O)CN(C)C(=O)c2ccc3[nH]c4c(c3c2)CC(C)CC4)c1 (stereo unspecified)	29.8% (active)
Cc1ccc(S(=O)(=O)N2[C@@H](c3cccc(C)c3)C(C(=O)O)=C[C@H]2C(C)(C)C)cc1	18.7%
CC(Oc1ccc(Cl)cc1)C(=O)OCC(=O)Nc1ncc(Cl)cc1Cl (stereo unspecified)	23.2%
CC(C)(C)Cc1nnc(NS(=O)(=O)c2ccc(F)cc2)s1	20.3%
Cc1ccc(S(=O)(=O)n2cc(CO)c3ccccc32)cc1	40% (active)
O=C(NCc1ccc(Cl)cc1)C(=O)NCC1OCCN1S(=O)(=O)c1cc(F)ccc1F (stereo unspecified)	20.3%
CC1CCCC(NC(=O)c2cccc(S(=O)(=O)NCc3ccccc3)c2)C1C (stereo unspecified)	18.3%
Cc1ccc(SCc2[nH]nc3c2C2(CCSCC2)C(C#N)=C(N)O3)cc1	32.9% (active)
Cc1occc1C(=O)O/N=C(\N)c1ccc(Cl)cc1	27.4% (active)
O=C(Nc1ccccc1Cl)Oc1ccc(-c2ccccc2)cc1	53.8% (active)
O=c1[nH]c2ccc(S(=O)(=O)Nc3ccc(Cl)cc3)cc2o1	41.7% (active)
COc1cc(/C=C(\CCC(=O)O)c2nc3ccccc3s2)ccc1OCC(=O)Nc1c(Cl)cccc1Cl	57.7% (active)
CC(CC(=O)NCCc1ccc(Cl)cc1)S(=O)(=O)c1ccc2c(c1)NC(=O)CO2 (stereo unspecified)	22.4%
C=CCNC(=O)C1CCN(S(=O)(=O)c2ccc(Br)cc2)CC1	23.8%

Compound	inhibition
O=C1N[C@@H](Cc2c[nH]c3ccccc23)COC(=O)[C@@H](Cc2ccc(F)cc2)CC/C=C/C[C@@H]1CC(=O)N(CCO)Cc1ccccc1	21.5%
CCOc1ccc(OCCSc2nc3ccccc3c(=O)[nH]2)cc1	3.03%
Nc1ccc(CSc2ccccc2)cc1	30.1% (active)
O=C(COC(=O)CCSc1ccccc1)Nc1cc(F)ccc1F	10.5%
Cn1c(=O)oc2cc(S(=O)(=O)NCCC(=O)NCCc3ccc(Cl)cc3)ccc21	19.6%
O/N=C/c1ccc2ccccc2c1	43.9% (active)
CCOC(=O)Cc1csc(NC(=O)CSc2nc(-c3ccccc3)c(C#N)c(=O)[nH]2)n1	63.6% (active)
Oc1cc2c(cc1O)CN(C(=S)NCCc1ccc(Cl)cc1)CCC2	55.2% (active)
CCN(C(=O)CSc1nnc(-c2ccc3c(c2)OCO3)o1)C1CCS(=O)(=O)C1 (stereo unspecified)	1.27%
N#CC1=C(N)c2ccccc2CC12CCCCC2	17.4%
Cc1ccc(S(=O)(=O)NC(=O)Nc2nc(-c3ccc(F)c(F)c3)cs2)cc1	9.68%
CC1(COS(N)(=O)=O)CCCCC1	16.8%
COc1ccccc1NC(=O)C(=O)NNS(=O)(=O)c1ccc2ccccc2c1	23.4%
Cc1ccc(S(=O)(=O)CCC(=O)NCCN2C(=O)S/C(=C/c3ccc(F)cc3)C2=O)cc1	21.1%
N=c1c(S(=O)(=O)c2ccc(Br)cc2)cc2c(=O)n3ccccc3nc2n1CCN1CCOCC1	22.9%
CC(=O)C[C@H](O)CC(=O)[C@H]1OC(=O)CCCCCCCCc2ccccc21	31.4% (active)
O=[N+]([O-])c1cc(-c2cnc3ccccc3n2)ccc1Oc1ccc(Br)cc1	51.6% (active)
COC(=O)c1sccc1NC(=O)CC1C(=O)NCCN1C(=O)Nc1ccc(OCc2ccccc2)cc1 (stereo unspecified)	52.2% (active)
CCCCN(CC)C(=O)Cc1c(C(=O)O)[nH]c2ccc(Cl)cc12	41.1% (active)
COc1cc(C=O)ccc1OCCSc1ccc(C)cc1	23%
